The values below come from PubChem BioAssay AID504385 (National Center for Advancing Translational Sciences (NCATS), 2011).

Active and inactive are the calls of the source. How the calls were made is not given here.

The target in this experiment is Lutropin-choriogonadotropic hormone receptor (Homo sapiens) (UniProt P22888). The experiment can be described thus: Counterscreen for antagonists of the thyroid stimulating hormone receptor: ELISA activity in a Luteinizing Hormone Receptor cell line. The conditions noted are these: HEK293 LHR cells, LH-induced cAMP ELISA. From the text: TSH is an alpha/beta heterodimeric glycoprotein hormone secreted from the anterior pituitary gland which belongs to the glycoprotein hormone family. The actions of TSH are mediated by a seven-transmembrane receptor, which upon TSH binding couples preferentially to the G-alpha (s) protein (Gs), resulting in activation of adenylate cyclase and increase in cyclic adenosine 3', 5' monophosphate (cAMP). The TSH receptor (THSR) is mainly expressed in thyroid follicular cells and regulates their growth and function. This cell based assay was conducted on a TSHR transfected HEK 293 cell line, measuring cAMP stimulation using antibody-based Homogeneous Time Resolved Fluorescence (HTRF). Our goal is to identify small molecules that will inhibit (antagonize) the thyroid-stimulating hormone receptor (TSHR), a member of the 7 transmembrane-spanning receptor (7TMR) family of cell surface receptors. TSHR-mediated hyperthyroidism is important in thyroid pathology. The development of small molecule antagonists of TSHR may lead to therapeutic approaches for TSHR-mediated hyperthyroidism caused by constitutively activating mutations or stimulating auto-antibodies associated with Graves' disease. Graves' disease is the leading cause of hyperthyroidism and is caused by autoantibodies that stimulate TSHR (TsAbs) causing thyroid growth and unregulated overproduction of thyroid hormones and existing treatments have liabilities (agranulocytosis). In addition, TSHRs are known to be expressed in multiple extrathyroidal tissues including bone, brain, kidney, testis, fat and cells of the immune system but the role of the TSHR in these tissues is not clear. Therefore, TSHR antagonists/inverse agonists could be used as probes of extrathyroidal TSHR function. Finally, TSHR inverse agonists, which are a subclass of antagonists that inhibit agonist-independent (or basal or constitutive) TSHR signaling, could be used to inhibit TSH-independent signaling in patients with recurrent or metastatic thyroid cancer who are receiving thyroid hormone to suppress TSH. In order to confirm specificity of the compounds to the TSHR, a confirmatory assay was conducted on a similar family member, the Luteinizing Hormone Receptor, transfected into a HEK 293 cell line, using an orthogonal detection technology to measure cAMP stimulation: an ELISA based cAMP competition assay using cAMP-Screen Direct System (Applied Biosystems, Foster City, CA)/
Lutropin-choriogonadotropic hormone receptor (Homo sapiens), sequence (P22888 whole entry, looked up): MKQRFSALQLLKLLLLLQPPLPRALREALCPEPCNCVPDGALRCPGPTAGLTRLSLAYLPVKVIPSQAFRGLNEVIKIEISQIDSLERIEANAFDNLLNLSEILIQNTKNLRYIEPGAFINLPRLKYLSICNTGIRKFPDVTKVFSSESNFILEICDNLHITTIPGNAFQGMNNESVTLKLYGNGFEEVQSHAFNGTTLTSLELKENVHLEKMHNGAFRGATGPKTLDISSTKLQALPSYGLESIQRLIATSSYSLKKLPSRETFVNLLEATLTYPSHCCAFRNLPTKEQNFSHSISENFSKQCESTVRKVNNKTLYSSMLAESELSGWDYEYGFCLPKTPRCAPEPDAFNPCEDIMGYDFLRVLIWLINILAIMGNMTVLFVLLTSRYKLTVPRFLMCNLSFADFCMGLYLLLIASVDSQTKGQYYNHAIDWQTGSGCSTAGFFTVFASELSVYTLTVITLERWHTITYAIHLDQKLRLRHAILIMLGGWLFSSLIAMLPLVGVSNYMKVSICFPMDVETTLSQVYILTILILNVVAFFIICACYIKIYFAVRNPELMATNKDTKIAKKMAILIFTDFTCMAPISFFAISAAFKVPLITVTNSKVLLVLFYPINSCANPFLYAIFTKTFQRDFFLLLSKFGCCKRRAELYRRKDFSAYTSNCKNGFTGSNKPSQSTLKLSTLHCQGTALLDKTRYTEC
Transiently transfected HEK-EM 293 cells or cells stably expressing LHR were seeded into 96-well plates at a density of 7 x10^4 cells per well in DMEM containing 10% FBS. Cells were cultured for 24 h before incubation for 20 min in HBSS/10 mM HEPES (pH 7.4). To determine the effect of the compound on LH induced LHR activity, cells were incubated for 20 min with the compound in HBSS/HEPES without IBMX and subsequently for 40 min with bovine LH (Sigma) and the compound in HBSS/HEPES supplemented with 1 mM IBMX at 37 C. The levels of cAMP in cells incubated in HBSS/HEPES without IBMX were subtracted in all experiments. After aspiration of the incubation medium, cells were lysed using lysis buffer of the cAMP-Screen Direct system (Applied Biosystems, Foster City, CA). The cAMP content of the cell lysate was determined using the method described in the manufacturer's protocol. The chemiluminescence signal was measured in a VICTOR3 V 1420 multilabel counter (PerkinElmer, Norwalk, CT). The potency (IC50) of the ligands were obtained from dose-response curves by data analysis with GraphPad Prism 4 for Windows.
On the technique in general: The purpose of a counterscreen is to sort out artefacts and off-target activity.
A word on the IC50: it is the concentration that inhibits the measured activity by half. Regarding `COc1ccc(C2Nc3ccccc3C(=O)N2Cc2ccco2)cc1COc1c(C)cccc1C` (configuration not stated), the IC50 was 0.48 µM (active). As to `COc1ccc(C2Nc3ccccc3C(=O)N2Cc2ccco2)cc1CSc1c(C)cccc1C` (configuration not stated), the compound was classed as inactive. On the same count and under the same terms, for `COc1ccc(C2Nc3ccccc3C(=O)N2Cc2ccco2)cc1COc1c(C)cc(NC(C)=O)cc1C` (configuration not stated) the value was “inactive”; for `COc1ccc(C2Nc3ccccc3C(=O)N2Cc2cccnc2)cc1COc1c(C)cccc1C` (configuration not stated), “inactive”. Still for that read-out and setting: with `Cc1cccc(C)c1OCc1cccc(C2Nc3ccccc3C(=O)N2Cc2ccco2)c1` (configuration not stated) the entry was “inactive”; with `COc1ccc(C2Nc3ccccc3C(=O)N2Cc2ccc(C)o2)cc1COc1c(C)cccc1C` (configuration not stated), “inactive”. On the same count and under the same terms, with `CCc1cccc(CC)c1OCc1cc(C2Nc3ccccc3C(=O)N2Cc2ccco2)ccc1OC` (configuration not stated) the entry was “inactive”.
